Shown are actives, neighbours in structure and some others; about 8.7% of the full set was active somewhere.
VACV Venus inh: vaccinia inhibition (Venus reporter); Vaccinia virus Venus reporter expression, fluorescence; Potency, µM (highest dose often 36.5 µM), inactives show at the highest dose activity change, negative = inhibition, actives largely listed as inhibitors; 330,000 tested, 0.46% active; calls by dose curve; tested in A549 cells; further: nearly all actives have a fitted effect of over 30% in size
Pf growth 48h: P. falciparum growth inhibition at 48 hours (one generation). P. falciparum luciferase growth in erythrocytes, 48 h. Potency, µM (top dose mostly 28.7 µM), without a hit: at the highest dose activity change, negative = inhibition, most hits filed as inhibitors. 310,000 tested, 5.9% active
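Erythrocytes infected with P. falciparum carrying an integrated firefly luciferase reporter (2% hematocrit, 0.1% parasitemia final) were exposed to compounds in RPMI 1640 with 0.5% Albumax at 37 C, 5% CO2. Growth inhibition was scored as reduced luminescence.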
VACV mCherry inh: inhibitors of vaccinia virus infection (mCherry reporter signal); Vaccinia virus mCherry reporter infection, fluorescence; Potency, µM (top dose mostly 36.5 µM), for the others: at the highest dose activity change, negative = inhibition, hits mostly inhibitors; 310,000 tested, 0.63% active; AID 720579; calls by dose curve; tested in A549 cells; further: nearly all actives have a fitted effect of over 35% in size
AMA1 RON2 block: disrupts binding of P. falciparum AMA1 to RON2. 360,000 tested, 0.2% active. AID 720542. AlphaScreen AMA1-biotinylated RON2 peptide binding. Potency, µM (top dose mostly 58.2 µM), for the others: top-dose activity change, negative = inhibition, actives largely listed as inhibitors;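 further: 0% = vehicle wells and -100% = peptide control; nearly all actives have a fitted effect of over 45% in size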
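AMA1 (3D7) with his tag at 25 nM final met compounds first, then biotinylated RON2 peptide at 25 nM; detection used donor plus acceptor beads, 10 µg/mL apiece, read by AlphaScreen after 30 min at room temperature.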
Pf growth 96h: P. falciparum growth inhibition at 96 hours. P. falciparum luciferase reporter growth, 96 h. Potency, µM (top dose mostly 28.7 µM), for the others: at the top dose activity change, negative = inhibition, usual class: inhibitors. 320,000 tested, 6.9% active. AID 504834
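96 h incubation, 37 C, 5% CO2, of luciferase-reporter P. falciparum-infected RBCs (2% hematocrit, 0.05% parasitemia final) with test compounds; endpoint luminescence.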
Active calls of the source: *; i = inactive; ? = inconclusive; nt = no result shown; [ ] = another dose, or the depositor's remark. Unless noted, the call rests on the fitted dose curve; in most records, active means well fitted curve in the direction sought with a large enough effect; inconclusive means small, poorly fitted or top-dose-only effect, or another doubt; inactive means no such curve, though single readings can be large; an effect the other way counts as inactive or inconclusive. Unless noted, on the % scale 0 is the no-effect control and ±100 the full control effect; potency means the concentration at half of the fitted maximal effect.

SMILES	VACV Venus inh	Pf growth 48h	VACV mCherry inh	AMA1 RON2 block	Pf growth 96h
Cc1ccc(N2CCN(c3ccc(NCc4nc5ccccc5n4C)cc3)CC2)cc1	-7.5%	13.1µM*	-6.8%	0.0%	5.22µM*
CS(=O)(=O)Cc1ccc(C(=O)Nc2cccc(-c3nc4ccccc4[nH]3)c2)cc1	-10.7%	-43.9%	-11.2%	-14.5%	8.28µM*
C=C(C)COc1ccc(-c2[nH]ncc2Oc2ccc(OC)cc2)c(O)c1	?	?	14.1µM*	86.8%	?
CC(=O)OC(C)(C)/C=C/C(=O)[C@](C)(O)C1[C@H](O)C[C@@]2(C)C3CC=C4C(C=C(O[C@@H]5O[C@H](CO)[C@@H](O)[C@H](O)[C@H]5O)C(=O)C4(C)C)[C@]3(C)C(=O)C[C@]12C (stereo not given in full)	22.4µM*	nt	-12.0%	5.2%	nt
COc1cccc(C2CC(=O)N3CN(c4cccc(Cl)c4C)CSC3=C2C#N)c1OC (stereo not given)	1.1%	nt	41.7%	-1.1%	0.928µM*
CCOC(=O)c1ccccc1NC(=O)Cn1nnc2sc3c(c2c1=O)CCCC3	-9.3%	nt	-8.9%	nt	nt
C=C(C)COc1ccc(-c2[nH]ncc2Oc2ccccc2OC)c(O)c1	?	13.1µM*	?	15.3%	11.2%
CCOC(=O)c1sc(NC(C)=O)cc1C	-24.8%	-2.3%	i	26.2%	-2.9%
CCOC(=O)C(C)CC(C)C(=O)N1CCOCCN(C(=O)C(C)CC(C)C(=O)OCC)CCOCC1 (stereo not given)	-11.3%	8.28µM*	-16.4%	23.4%	82.1%
CN1CCN(C2=Nc3ccccc3Sc3ccc(Cl)cc32)CC1	-27.4%	?	-8.0%	nt	-27.8%
Cn1c(=O)c(NC2CCCCC2)c2c3c(cccc31)C(=O)c1ccccc1-2	8.3%	13.1µM*	i	50.1%	0.0%
CCc1cccc(NC(=O)Cn2c(=O)n(CC3CCC(C(=O)NC)CC3)c(=O)c3sccc32)c1 (stereo not given)	-16.3%	nt	-10.4%	nt	nt
COc1ccc2nc(NC(=O)c3ccc([N+](=O)[O-])o3)sc2c1	?	?	?	1.5%	275.7%
CCOc1ccccc1NC(=O)NNS(=O)(=O)c1ccc([N+](=O)[O-])cc1	-8.5%	-6.1%	i	9.6%	0.0%
Cc1ccccc1N1CCN(S(=O)(=O)c2nnc(NC(=O)c3ccc(C(C)C)cc3)s2)CC1	-28.6%	nt	-24.2%	nt	nt
Cc1ccc(C(=O)Nc2cccc(C(=O)O)c2)cc1S(=O)(=O)N1CCOCC1	-4.7%	244.2%	-11.6%	5.0%	nt
Cc1ccc(C)c(NC(=O)CCCn2nc(C)c3sc4ccccc4c3c2=O)c1	2.0%	nt	-10.3%	nt	nt
Cc1c(C(=O)NCC2(N3CCOCC3)CCCCCC2)cnn1-c1nccc(-c2ccccc2F)n1	-12.7%	nt	-6.4%	nt	nt
O=C1C(=Cc2ccc(F)cc2)CCc2ccccc21	-13.8%	nt	-8.0%	29.0%	nt
COc1cccc(-c2cc3c(c(OC)c2)OCCN(Cc2cccn2-c2ccccn2)C3)c1	-0.6%	nt	-16.2%	nt	nt
CCc1ccccc1OCC(=O)Nc1ccc(N2CCCC2)cc1C	10.4%	5.22µM*	?	?	2.62µM*
COc1ccccc1N1CCN(C(=O)COc2ccc(C)cc2Br)CC1	?	-14.3%	?	-15.8%	?
CN(C(=O)c1cc2c(=O)n3ccccc3nc2n1C)c1ccccc1	-3.2%	nt	-9.3%	nt	nt
Cc1cccc(C)c1NC(=O)NCCc1c[nH]c2ccccc12	-10.8%	nt	-16.5%	nt	nt
O=C(Nc1ccc2oc(-c3ccncc3)nc2c1)c1ccc([N+](=O)[O-])o1	?	6.57µM*	10µM*	-21.5%	?
SMILES	VACV Venus inh	Pf growth 48h	VACV mCherry inh	AMA1 RON2 block	Pf growth 96h
O=C1C2CCCN2c2ccc(S(=O)(=O)N3CCOCC3)cc2N1Cc1cccc(C(F)(F)F)c1 (stereo not given)	nt	1.04µM*	nt	nt	0.522µM*
Cc1cc(NC(=O)CSc2nnc(COc3ccccc3)n2Cc2ccco2)no1	-8.5%	-15.7%	-15.1%	?	8.28µM*
OC(c1ccccc1)c1ncc(-c2ccc(Oc3ccccc3)cc2)[nH]1 (stereo not given)	?	nt	15.8µM*	-0.3%	nt
CC(C)NC(=O)CCCN1C(=O)CCn2nc(-c3cccn3C)cc21	-0.5%	nt	-13.5%	nt	nt
COc1cccc(N/C(SC)=C(/C#N)C(N)=O)c1	nt	18.2%	nt	1.8%	11.7%
Cn1nc(-c2ccc(F)cc2)nc2c(=O)n(C)c(=O)nc1-2	2.82µM*	nt	0.631µM*	nt	nt
COc1ccc2[nH]c(=O)c(CN(Cc3cccs3)Cc3nnnn3C(C)(C)C)cc2c1	-16.7%	?	-26.9%	-1.3%	98.9%
C/C(=N\NC(=O)c1nnn(-c2nonc2N)c1-c1ccc2c(c1)OCO2)c1ccccc1	-16.9%	?	-0.6%	12.4%	14.7µM*
C/C=C/C(=O)OCC(=O)Nc1cc([N+](=O)[O-])ccc1Cl	?	3.5%	11.2µM*	2.6%	-13.7%
Cc1sc(NC(=O)CN2CCOCC2)nc1-c1ccc2c(c1)CCN2S(=O)(=O)c1ccccc1	?	11.7µM*	?	0.7%	nt
Oc1c(CN2CCOCC2)cc(CN2CCOCC2)cc1CN1CCOCC1	-0.4%	nt	i	26.8%	nt
Cc1ccc(-n2c(=O)cc(NCc3cccnc3)[nH]c2=O)cc1	-12.9%	3.7%	-12.4%	-8.2%	1.85µM*
CCOC(=O)c1c(-c2ccccc2)csc1NC(=S)N(CC)CC	-9.4%	11.7µM*	i	-1.3%	5.22µM*
O=C1NC(=O)N(c2ccc3c(c2)OCO3)C(=O)/C1=C\c1ccsc1	nt	-0.3%	nt	-12.1%	10.4%
COc1ccc(N2CCN(C(=O)CCn3cnc4onc(-c5ccc(F)cc5)c4c3=O)CC2)cc1	-14.3%	nt	-19.0%	nt	nt
COc1ccc(N=C2SC(C(=O)N3CCN(c4ccc([N+](=O)[O-])cc4)CC3)CC(=O)N2C)cc1 (stereo not given)	nt	14.7µM*	nt	-23.8%	-17.6%
CCCCn1c(/C=C/c2ccco2)nc2ccccc21	-0.3%	39.5%	-6.9%	15.3%	?
COc1cc(N[C@@H](C)CCCN)c2ncccc2c1	nt	0.809µM*	nt	nt	0.573µM*
CN(Cc1ccc(Cl)cc1Cl)C(=O)CNC(=O)c1ccc2c(c1)OCO2	-9.9%	10.4µM*	-25.5%	-4.2%	11.7µM*
COc1cc(C2C(C#N)=C(N)N(Nc3ccccc3)C3=C2C(=O)CC(C)(C)C3)ccc1OCc1cccc(F)c1 (stereo not given)	?	?	nt	10.2%	?
COc1cc(C(=O)OCC(=O)N2CCCCC2C)cc(NC(=O)c2cccs2)c1OC (stereo not given)	-5.8%	0.117µM*	-7.0%	24.0%	?
COc1ccc(-n2cc(CN(C)C(C)c3ccncn3)c(-c3cccc(F)c3)n2)cc1 (stereo not given)	?	10.4µM*	?	28.3%	8.3%
COC(=O)CSc1nc2sc3c(c2c(=O)n1-c1ccc(OC)cc1)CCN(C)C3	-8.3%	6.57µM*	i	-6.9%	5.22µM*
CCSc1c(C(=O)NC)ccc2c1C(=O)c1ccccc1C2=O	-11.1%	-9.1%	nt	-5.2%	14.7µM*
COc1cc(C(C(=O)NC2CCCCC2)N(C(=O)c2snc(C(N)=O)c2N)c2ccc(C)cc2)ccc1O (stereo not given)	-23.4%	7.38µM*	?	-4.6%	0.0%
Cc1nc(NC(=O)c2ccccc2)sc1-c1csc(Nc2ccc(Cl)cc2Cl)n1	nt	10.4µM*	nt	nt	3.29µM*
Cc1cccc(OCCSc2nc3ccccc3n2CC(=O)N2CCOCC2)c1C	-10.6%	nt	-10.6%	nt	nt
